The whole screen tested about 320,000 compounds, of which about 2,100 (0.66%) were called active. Inconclusive results (about 53%) are left out. Calls come from the whole dose curve; as a rule, active = well fitted inhibition curve with a large enough effect in the signal ratio, with a control signal flat (not every such curve was filed as active); inconclusive = small, poorly fitted or top-dose-only effect, or effect the other way, or a change in a side signal; inactive = flat fitted curve, though single readings scatter; the % refers to the signal ratio. The list comes from a sample in which actives are over-represented; it also holds similar structures and randomly drawn compounds.
Potency is the fitted concentration of half-maximal effect.

This assay is described as follows: qHTS Assay for Lipid Storage Modulators in Drosophila S3 Cells.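 For cell number change: cells counted by Cell Tracker Red CMTPX staining in the red channel.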 For lipid storage change, negative = inhibition: % is set by controls: 0 for no effect and ±100 for the full control effect. The settings on record: BODIPY lipid droplet fluorescence, 18-24 h, cells fed with added oleic acid; cell number change: measured here: cell count max response; series mostly up to 46.1 µM; lipid storage change, negative = inhibition: at the top concentration. In short, it runs like this:
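Laser-scanning cytometry quantifies lipid droplet accumulation (500–530 nm total intensity; droplet/cell object ratio) in oleic acid-fed (400 uM added) Drosophila S3 cells treated with a concentration series. 20 uM Triacsin C defined 100% inhibition.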
For orientation: qHTS replaces the single test concentration by a dilution series.
Take `COc1ccc(OCC(=O)OCC(=O)NC2CCCCC2C)cc1` (configuration not stated): the call was inactive and the cell number change stood at 5.06%. As to `CCN(CC)S(=O)(=O)c1ccc2oc(C(=O)NC3CC3)c(C)c2c1`, the compound was classed as inactive and the cell number change is -10.9%. Regarding `Cc1cc(C)cc(OC(=O)COc2ccccc2C)c1`, the “lipid storage change, negative = inhibition” value is 0.642% (inactive) and the cell number change is 16.2%. For `O=C(CCN1CCCC1=O)NC1CCCc2c1cnn2-c1ccccc1F` (configuration not stated), in that order: -1.27% (inactive) and 11%. For `Cc1nnc(SCC(=O)N2CCN(S(=O)(=O)c3ccc(Cl)cc3)CC2)n(N)c1=O`, in that order: 14.5% (inactive) and -9.35%. Consider `NC(=O)/C=C\c1cn(-c2ccccc2)nc1-c1ccc2c(c1)OCCO2`, for which the “lipid storage change, negative = inhibition” value is 33.5% (inactive) and the cell number change is 13.6%. Take `COc1cccc(/C=C2\SC(=S)N(c3cccnc3)C2=O)c1OC`: the “lipid storage change, negative = inhibition” value is 8.18% (inactive) and the cell number change was found to be 12.9%.

As for `Cc1cccc(N(C)S(=O)(=O)c2cc3c(cc2C)n(C)c(=O)c(=O)n3C)c1`, the Potency was 13 µM (active) and the cell number change was -12.7%. On to `CCCCCCCC(=O)N/N=C/c1ccc([N+](=O)[O-])o1`, for which the “lipid storage change, negative = inhibition” value was -11.4% (inactive) and the cell number change is -5.79%.

Take `COCCNC(=O)CN1C(=O)NC2(CCCc3cc(OC)ccc32)C1=O` (configuration not stated): the “lipid storage change, negative = inhibition” value was 5.71% (inactive). On to `CCOC(=O)C1=C(C)N=c2s/c(=C\c3ccc(OCC(=O)O)cc3)c(=O)n2C1c1ccccc1` (configuration not stated), for which the outcome was inactive. As to `Cn1cccc1/C=C(/C#N)C(N)=S`, the compound was classed as inactive and the cell number change was 0.988%. For the compound `CCC(=O)N1CCN(c2ccccc2NC(=O)c2ccc([N+](=O)[O-])o2)CC1`, the Potency is 10.3 µM (active) and the cell number change was -1.26%.

As for `COCCCNc1nc(-c2ccc(Cl)cc2)nc2ccccc12`, the result was inactive. On to `Cc1ccc(O)c(NC(=O)C2=CC(c3cccs3)=NS(=O)(=O)N2C)c1`, for which the “lipid storage change, negative = inhibition” value is -11.7% (inactive) and the cell number change was determined as -6.05%.

As for `COc1ccc(NC(=O)C2CCCN2c2nn3c(=O)cc(C)nc3s2)cc1` (configuration not stated), the “lipid storage change, negative = inhibition” value was -9.15% (inactive) and the cell number change worked out at 13.8%. The matching figures for `COc1ccc(/C=N/NC(=O)CCn2nc(C)cc2C)cc1`: 13.7% (inactive) and 9.01%. For the compound `Cc1nc(SCC(=O)NC(=O)NC2CCCCC2)nc(C)c1C`, the “lipid storage change, negative = inhibition” value is -12.8% (inactive) and the cell number change is -13.4%. With `O=C(Nc1nncs1)c1cccc(S(=O)(=O)N2CCOCC2)c1`, the Potency was 23.1 µM (active) and the cell number change is -2.32%. With `Cc1c(C(=O)N(Cc2ccc(F)cc2)C2CCS(=O)(=O)C2)oc2ccccc12` (configuration not stated), the “lipid storage change, negative = inhibition” value was 3.69% (inactive) and the cell number change was 3.58%.

In the case of `Cc1cc2c(cc1S(=O)(=O)N(C)Cc1ccccc1)n(C)c(=O)c(=O)n2C`, the call was inactive and the cell number change turned out to be -28.5%. Take `O=C(Cc1ccccc1)NCC(=O)OCC(=O)c1cccc([N+](=O)[O-])c1`: the “lipid storage change, negative = inhibition” value was -0.459% (inactive) and the cell number change was determined as 9.41%. Regarding `Cc1cccc(-n2ncc3c2CCCC3NC(=O)CN2CCCC2=O)c1C` (configuration not stated), the “lipid storage change, negative = inhibition” value is 6.5% (inactive) and the cell number change was -2.49%. As to `CCCOc1ccc(N2C(=O)CC(NCCc3ccc(S(N)(=O)=O)cc3)C2=O)cc1` (configuration not stated), the “lipid storage change, negative = inhibition” value is 1.73% (inactive) and the cell number change turned out to be 11.4%. For `Cc1nc2c(C(=O)NCc3cccs3)cnn2c(C)c1Cc1ccccc1`, in that order: 7.94% (inactive) and -10.7%.

On to `CN(C)C(=O)Cn1cc(S(=O)(=O)Cc2ccccc2)c2ccccc21`, for which the Potency was 0.651 µM (active) and the cell number change is -2.09%.

`O=C(CC(Sc1ccc(Br)cc1)C(=O)O)c1ccc(F)cc1` (configuration not stated): the “lipid storage change, negative = inhibition” value is -0.707% (inactive) and the cell number change is -1.05%. The matching figures for `O=C(NC(Cc1ccccc1)C(=O)O)C1CCCCC1` (configuration not stated): -0.512% (inactive) and -3.98%. Regarding `CCOc1ccc(NC(=O)NC(C)c2ccc3c(c2)OCO3)cc1` (configuration not stated), the outcome was inactive and the cell number change stood at -0.862%. Take `CC1=C(C(=O)OCC2CCCO2)C(c2ccc(Cl)c(Cl)c2)NC(=O)N1` (configuration not stated): the “lipid storage change, negative = inhibition” value is 0.886% (inactive) and the cell number change is 6.97%.

For `Cc1ccc(SC(C)C(=O)Nc2ncn[nH]2)cc1` (configuration not stated), the compound was classed as inactive.

Turning to `N#CC1(NC(=O)COc2cc(F)ccc2[N+](=O)[O-])CCCCC1`, the Potency is 11.6 µM (active) and the cell number change is -12.3%. For `O=C(NCCCCNC(=O)c1cccs1)c1cccs1`, the “lipid storage change, negative = inhibition” value was -20.8% (inactive) and the cell number change was -29%. Regarding `CN1/C(=C/C=C(C#N)C#N)C(C)(C)c2ccccc21`, the Potency was 7.31 µM (active) and the cell number change was found to be 7.31%. The matching figures for `Cc1cnc(C(=O)OCC(=O)NCCCc2ccccc2)cn1`: 5.17 µM (active) and -37.4%. In the case of `Cc1ccc(CNC(=O)C(NS(=O)(=O)c2cccs2)C(C)C)cc1` (configuration not stated), the “lipid storage change, negative = inhibition” value was 20.5% (inactive) and the cell number change turned out to be 20.4%. For `COC(=O)CNc1nc(C2CC2)nc2c1nnn2Cc1ccccc1Cl`, the “lipid storage change, negative = inhibition” value was -17.4% (inactive) and the cell number change stood at -11.7%. Turning to `CCOC(=O)COc1ccc2c(c1)c(C(C)=O)c(C)n2-c1ccc(OC)cc1`, the “lipid storage change, negative = inhibition” value was 9.72% (inactive). Regarding `CCOC(=O)c1c(NC(=O)c2ccc(C)cc2)sc2c1CC(C)(C)NC2(C)C`, the “lipid storage change, negative = inhibition” value is -18.8% (inactive) and the cell number change came out at -1.96%. For `Cc1nc2cc(NC(=O)Nc3cccc4ccccc34)ccc2n1C`, in that order: -7.94% (inactive) and 19.9%. Regarding `COc1ccc(CNC(=O)CN(Cc2ccc(Cl)cc2)S(=O)(=O)c2ccccc2)cc1`, the Potency was 20.6 µM (active) and the cell number change is 26.1%. With `CC(C)C(=O)N=c1sc2cccc(F)c2n1C`, the result was inactive and the cell number change worked out at 19.6%.

For the compound `Cc1cccc(C(=O)Nc2sc3c(c2C#N)CCCCC3)c1`, the “lipid storage change, negative = inhibition” value was -3.22% (inactive) and the cell number change came to -20.2%. Take `CC(=O)c1c(C)[nH]c(C(=O)NCc2cccs2)c1C`: the compound was classed as inactive.

For the origin of these results see PubChem BioAssay AID2685 (National Center for Advancing Translational Sciences (NCATS), 2010).
